Results: PubChem BioAssay AID686978 (National Center for Advancing Translational Sciences (NCATS), 2013)
Out of some 420,000 compounds screened, about 64,000 (15%) were called active. Not shown: some 27% with an inconclusive outcome. Only a sample is shown. A call without a number means that no potency is given here. Unmarked numbers belong to inactive results. The call rests on the fitted dose curve; in most records, active means well fitted inhibition curve with a large enough effect; inconclusive means small, poorly fitted or top-dose-only effect; inactive means flat fitted curve, though single readings scatter.
Potency means the concentration at half of the fitted maximal effect.

Assay: qHTS for Inhibitors of human tyrosyl-DNA phosphodiesterase 1 (TDP1): qHTS in cells in absence of CPT; further: nearly all actives have a fitted effect of over 55% in size
Details: DT40 Tdp1-/- hTDP1 cells, no CPT, ATP luminescence, 48 h; activity change, negative = growth inhibition: at 46.2 µM (top of the series)
Procedure, shortened: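 No-CPT arm: Tdp1-/-;hTDP1 DT40 cells (400/well) plus compounds, incubated ≥48 hr at 37 °C. Readout CellTiter-Glo luminescence.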
With `Cc1ccc(/C=C/C(=O)Nc2ccc([N+](=O)[O-])c(NC(=O)/C=C/c3ccc(C)o3)c2)o1` the Potency was 11.6 µM (active).
With `Cc1c(CCO)c(=O)n(-c2ccccc2)n1S(=O)(=O)c1ccc(F)cc1` the Potency was “inactive”.
For `COc1ccc(CNC(=O)CCN2C(=O)c3ccccc3C2=O)cc1`, the Potency was “inactive”.
With `Cc1ccc2nc(Nc3ccccc3)cc(C)c2c1` the Potency was 10.3 µM (active).
With `O=C(Nc1nnc(SCc2ccccc2Cl)s1)c1cccc([N+](=O)[O-])c1` the Potency was “inactive”.
With `CCOc1ccc(C2/C(=C(/O)c3ccc4c(c3)CC(C)O4)C(=O)C(=O)N2CCCn2ccnc2)cc1` (configuration not stated) the Potency was “inactive”.
For `CC(=O)Nn1cc2c(=O)n(C)c(=O)n(C)c2c1`, the Potency was “inactive”.
With `COc1ccc(/C=C(\NC(=O)c2ccc(OCC(C)C)cc2)C(=O)OCc2ccco2)cc1` the Potency was 16.4 µM (active).
With `Cc1nc2ccccc2c(=O)n1Cc1ccc([N+](=O)[O-])cc1` the Potency was “inactive”.
With `Cc1cc(/C=C2\SC(=O)N(C)C2=O)c(C)n1-c1cccc(C(=O)O)c1` the Potency was “inactive”.
In the case of `COCC(=O)N(C)C[C@H]1Oc2cc(Br)ccc2S(=O)(=O)N([C@H](C)CO)C[C@H]1C`, the Potency is reported as “inactive”.
In the case of `Cc1cccc(CCNC(=O)c2ccc3c(c2)nc2n3CCC(C)C2)c1` (configuration not stated), the Potency is reported as 18.4 µM (active).
For `O=C(CN1C(=O)C2C3C=CC(C3)C2C1=O)NCCc1ccccc1Cl` (configuration not stated), the Potency was “inactive”.
With `COc1cc(-c2nc(S(=O)(=O)c3ccc(Cl)cc3)c(N(C)C)o2)cc(OC)c1OC` the Potency was “inactive”.
With `CC(OC(=O)/C=C/c1ccccc1)C(=O)NC1CCCCC1C` (configuration not stated) the Potency was “inactive”.
For `Cc1nc2ccc(C(=O)N3CCSCC3)cc2s1`, the Potency was “inactive”.
With `COc1ccc(CCN2CC(C(=O)NCCN3CCNC3=O)CCC2=O)cc1` (configuration not stated) the Potency was “inactive”.
With `COc1ccc(-c2cc(C(=O)NCCCn3ccnc3)no2)cc1` the Potency was “inactive”.
In the case of `O=C(O)CCCCc1nc2ccccc2s1`, the Potency is reported as “inactive”.
In the case of `CC(C)(C)c1ccc(C(=O)NCC(=O)OCN2C(=O)c3ccccc3C2=O)cc1`, the Potency is reported as “inactive”.
For `O=C(CN1CCc2cc3c(cc2C1)OCCCO3)Nc1ccccc1`, the Potency was 25.9 µM (active).
In the case of `CCOC(=O)c1ccc(NC(=O)c2c(NCc3ccccc3)[nH]c(=O)[nH]c2=O)cc1`, the Potency is reported as “inactive”.
For `Cc1ccc(C(=O)NC(=S)NCc2cccnc2)cc1`, the Potency was “inactive”.
With `COc1ccccc1CNC(=O)C1CCN(C(=O)[C@@H]2Cc3ccccc3CN2)CC1` the Potency was “inactive”.
For `Cc1cccc(NC(=O)CSC(N)=O)c1C`, the Potency was 18.4 µM (active).
With `CC(=O)c1ccc(-n2nnnc2SCC(=O)N2CCN(C(=O)c3ccco3)CC2)cc1` the Potency was “inactive”.
For `Nc1c(-c2ccccc2)nnn1Cc1ccccc1`, the Potency was “inactive”.
In the case of `O=C(CN1C(=O)CCn2nc(-c3ccccc3)cc21)NCc1ccccc1`, the Potency is reported as “inactive”.
For `Cc1noc(C)c1-c1nc(Nc2ccccc2)c2ccccc2n1`, the Potency was “inactive”.
In the case of `C=CCN(N=Nc1cccc([N+](=O)[O-])c1)c1cccc([N+](=O)[O-])c1`, the Potency is reported as “inactive”.
For `Cc1ccccc1NC(=O)CCOc1ccccc1`, the Potency was “inactive”.
With `COc1ccc(CN2C(=O)C(CC(=O)NCc3cccc4ccccc34)CC(C(=O)N3CCOCC3)=C2C)cc1` (configuration not stated) the Potency was “inactive”.
For `NC(=O)C1CCN(C(=O)c2ccc(-c3ccccc3)cc2)CC1`, the Potency was “inactive”.
For `CNC(=O)n1ccc(C(=O)N2CCCCC2)n1`, the Potency was “inactive”.
With `O=C(OCC(=O)N1CCCC1)c1ccc(Cl)nc1` the Potency was “inactive”.
For `Cc1ccc(S(=O)(=O)c2nc(NCCCn3ccnc3)sc2Cl)cc1`, the Potency was 20.6 µM (active).
For `Cc1ccc(S(=O)(=O)N(CC(O)CN2C(=O)NC(C)(C)C2=O)c2cccc([N+](=O)[O-])c2)cc1` (configuration not stated), the Potency was “inactive”.
With `CC(Nc1nc(N2CCOCC2)nc2ccccc12)c1ccccc1` (configuration not stated) the Potency was 18.4 µM (active).
For `Cc1ccc(S(=O)(=O)n2cnc3ccccc32)c(C)c1`, the Potency was “inactive”.
With `Cc1nc2c(-c3ccc(F)cc3)c(C)nn2c(C)c1CCC(=O)N1CCN(c2ccccn2)CC1` the Potency was “inactive”.
With `Cc1nc(SCC(=O)N2CCN(c3ccccc3)CC2)[nH]c(=O)c1C` the Potency was “inactive”.
For `O=C(CSc1ncn[nH]1)Nc1nc2c(F)c(F)c(F)cc2s1`, the Potency was “inactive”.
In the case of `Cc1ccc(-n2c(SCC(=O)Nc3ccc4c(c3)OCO4)nnc2-c2ccoc2C)cc1`, the Potency is reported as “inactive”.
For `Cc1nn(CC(=O)NCc2ccccn2)c(C)c1[N+](=O)[O-]`, the Potency was “inactive”.
`O=c1c(O)c(Br)ccc2c(Br)c(O)c(O)c(O)c12` gave an activity change, negative = growth inhibition of 8.26% [at 9.04 µM].
For `NC(=O)COc1ccc2c3c(c(=O)oc2c1)CCCCC3`, the Potency was “inactive”.
With `CC(C)Cc1nnc(N)s1` the Potency was “inactive”.
In the case of `CC(=O)NCC(O)c1ccc([N+](=O)[O-])cc1` (configuration not stated), the Potency is reported as “inactive”.
With `CCc1nnc(NC(=O)Cc2cccs2)s1` the Potency was “inactive”.
For `Nc1nc2c(Br)ccc(Br)c2cc1C(=O)NCCc1ccccc1`, the Potency was “inactive”.
With `Cc1ccc(C)n1-c1nnc(N2CCC(C(=O)NCc3ccc(F)cc3)CC2)s1` the Potency was 23.1 µM (active).
In the case of `Cc1ccc(C(=O)NCCNC(=O)c2cnccn2)cc1`, the Potency is reported as “inactive”.
With `CC(C)NC(=O)CSc1nnc(COc2ccccc2Cl)o1` the Potency was “inactive”.
In the case of `O=C(COC(=O)c1ccc(NS(=O)(=O)c2cccs2)cc1O)Nc1ccc(F)cc1`, the Potency is reported as “inactive”.
In the case of `CC/S(CC1CC1(Cl)Cl)=N\S(=O)(=O)c1ccc(C)cc1` (configuration not stated), the Potency is reported as “inactive”.
In the case of `CCc1cccc(NC(=O)COC(=O)c2cc(=O)c3ccccc3o2)c1`, the Potency is reported as “inactive”.
For `O=C(CSC1=Nc2ccccc2C2=NC(CC(=O)NCc3ccco3)C(=O)N12)NCc1ccco1` (configuration not stated), the Potency was “inactive”.
In the case of `CN(C)C(=O)c1cccc(-c2cnc3c(NC=O)cc(-c4ccc(F)cc4)cn23)c1`, the Potency is reported as 6.51 µM (active).
For `C=C(C)CNC(=S)N/N=C/c1ccccc1OCC(=O)O`, the Potency was “inactive”.
With `O=C(N/N=C/c1ccc(Cl)c(Cl)c1)c1ccc2nc[nH]c2c1` the Potency was 23.1 µM (active).
With `CNC(=O)NCCN1CCCC1=O` the Potency was “inactive”.
For `CC1(C(=O)NS(=O)(=O)c2ccc(C#N)cc2)CCN1C(=O)c1ccc(C2CCCCC2)cc1` (configuration not stated), the Potency was “inactive”.
In the case of `Cc1cc(C)cc(NC(=O)Cn2c(=O)c3ccccc3n3nncc23)c1`, the Potency is reported as “inactive”.
With `COc1ccc(C(C(=O)NCc2ccccc2)n2c(=O)c(-c3ccccc3)nc3ccccc32)cc1` (configuration not stated) the Potency was 16.4 µM (active).
For `Cc1cccc(C)c1OCCN1CCOCC1`, the Potency was “inactive”.
For `CCOc1ccc(NC(=O)Cn2c(=O)n(CCCC(=O)NCc3ccc4c(c3)OCO4)c(=O)c3ccccc32)cc1`, the Potency was “inactive”.
With `O=C(NC1CCN(C(=S)NCc2ccco2)CC1)c1ccc(F)cc1` the Potency was “inactive”.
In the case of `Cc1c(OC(C)C(=O)NCC2CCC(C(=O)O)CC2)ccc2c1oc(=O)c1ccccc12` (configuration not stated), the Potency is reported as “inactive”.
For `CC1CCc2sc(C(=O)NCC(c3ccco3)N3CCCCC3)cc2C1` (configuration not stated), the Potency was 10.3 µM (active).
For `CC1(C)Cc2c(sc3nc4n(c(=N)c23)CCCCC4)CO1`, the Potency was “inactive”.
In the case of `COc1ccc(C(=O)NC(=S)NNC(=O)CCc2ccccc2)cc1`, the Potency is reported as 6.51 µM (active).
With `COC(=O)CSc1ccc2nnc(CCNS(=O)(=O)c3ccc(C)cc3)n2n1` the Potency was “inactive”.
With `COc1ccc(C(=O)Nc2ccccc2C(=O)N/N=C/c2ccc(O)c(OC)c2)cc1` the Potency was 20.6 µM (active).
With `O=C(OC1CC2CC1[C@H]1CCCCN1C2=O)N1CCOCC1` (some centres not stated) the Potency was “inactive”.
In the case of `CSc1cccc(NC(=O)CSc2ccccc2)c1`, the Potency is reported as “inactive”.
In the case of `CC(C)Cc1nn2c(=O)cc(O)nc2s1`, the Potency is reported as “inactive”.
With `COCC(=O)Nc1c(I)c(C(=O)NCC(O)CO)c(I)c(C(=O)N(C)CC(O)CO)c1I` (configuration not stated) the Potency was “inactive”.
In the case of `COCCn1c(C)cc(C(=O)CSc2nc3ccccc3c(=O)n2C(C)COC)c1C` (configuration not stated), the Potency is reported as 9.2 µM (active).
For `CC(C)CCN(C(=O)Nc1ccc(Cl)c(Cl)c1)C(C)c1cccs1` (configuration not stated), the Potency was 18.4 µM (active).
For `Nc1nnnn1/N=C/c1cccc(Br)c1`, the Potency was “inactive”.
For `Cc1ccc(C2CC2C(=O)NN)cc1` (configuration not stated), the Potency was “inactive”.
In the case of `CCn1cc(C(=O)NCCC(=O)NCCO)c(=O)c2cc3c(cc21)OCO3`, the Potency is reported as “inactive”.
With `COc1ccc(F)cc1S(=O)(=O)Nc1ccc2c(c1)OCO2` the Potency was “inactive”.
In the case of `CCOC(=O)C1CCN(CC(=O)Nc2ccc(OC)c(S(=O)(=O)N3CCCCC3)c2)CC1`, the Potency is reported as “inactive”.
In the case of `CCc1ccccc1NC(=O)c1cc(-c2ccc3c(c2)OCO3)on1`, the Potency is reported as “inactive”.
With `CCOc1ccc(CN(Cc2ccco2)S(=O)(=O)c2ccc(-n3cnnn3)c(OC)c2)cc1` the Potency was 16.4 µM (active).
In the case of `Cc1ccc(NC2(C#N)C(=O)Nc3ccccc32)cc1` (configuration not stated), the Potency is reported as “inactive”.
With `CCOc1ccc(-c2nc(N)ncc2-c2ccccc2OC)c(O)c1` the Potency was “inactive”.
For `CC(C)CCNC(=O)CC1C(=O)N(Cc2ccccc2)C(C)c2nc3ccccc3n21` (configuration not stated), the Potency was “inactive”.
With `COCCCNC(=O)c1c(NC(=O)c2cc(=O)c3cc(C)c(C)cc3o2)sc2c1CCCC2` the Potency was “inactive”.
For `CCc1ccc(NC(=O)CCNS(=O)(=O)c2cccs2)cc1`, the Potency was “inactive”.
With `Cc1c(NS(=O)(=O)c2ccc(Cl)cc2)c(=O)n(-c2ccccc2)n1C` the Potency was “inactive”.
For `O=CN1CCN(C(=O)c2ccc(Br)o2)CC1`, the Potency was “inactive”.
With `COc1ccc(-c2cc(C(=O)NC(Cc3c[nH]c4ccccc34)C(=O)O)c(C)o2)cc1OC` (configuration not stated) the Potency was 29.1 µM (active).
With `COCCN1C(=O)C(=O)/C(=C(/O)c2ccc(S(=O)(=O)N3CCOCC3)cc2)C1c1ccc(O)c(OC)c1` (configuration not stated) the Potency was “inactive”.
In the case of `COc1ccc(NC(=O)C2=NNC(=O)CC2)cc1S(=O)(=O)N1CCCCC1`, the Potency is reported as “inactive”.
For `O=C(Nc1ccccc1)O/N=C1/CCCc2occc21`, the Potency was “inactive”.
In the case of `O=C(NC1CCCC1)C1CC(=O)N(c2ccc(F)cc2)C1` (configuration not stated), the Potency is reported as “inactive”.
With `Cc1nc(C)c2c(c1C(F)(F)F)-c1ccccc1C2(F)F` the Potency was “inactive”.
In the case of `COc1cccc(CNC(=O)CN2C(=O)CCc3cc(S(=O)(=O)N4CCOCC4)ccc32)c1`, the Potency is reported as “inactive”.
With `CCCCCCCCCCCCCCCC(=O)OC/C=C(C)/C=C/C=C(C)/C=C/C1=C(C)CCCC1(C)C` the Potency was “inactive”.
With `c1ccc(-c2ccnc3nc(-n4cccc4)nn23)cc1` the Potency was “inactive”.
For `CCOc1cc(/C=C2/C(=N)N3OC(C)=CC3=NC2=O)ccc1OC`, the Potency was “inactive”.
For `CCOc1ccccc1NC(=S)C(=C([O-])c1ccc2c(c1)OCCO2)[n+]1ccc(CC)cc1`, the Potency was 18.4 µM (active).
For `COc1ccc(C(CNCC(=O)Nc2ccccc2F)N(C)C)cc1` (configuration not stated), the Potency was “inactive”.
For `OC(Cc1ccc2ccccc2n1)c1ccc(Cl)c(Cl)c1` (configuration not stated), the Potency was “inactive”.
For `CCOC(=O)C1(Cc2cccc(OC)c2)CCN(Cc2csc(C(C)=O)c2)CC1`, the Potency was 13 µM (active).
